# Data taken from the supplement of paper PMC10646978.
# ± gives the standard deviation.
# Columns and labels:
# Conditions in all cases: modulator concentration 10 µM
# [1] = test system: RAW-Dual (murine macrophage reporter line); assay: NF-kB reporter (SEAP) activity fold change vs agonist alone; higher = enhanced NF-kB activity
# Procedure, shortened: (§1)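 Compound reached 10 μM final in each well by pin transfer, onto RAW-Dual murine macrophage reporter cells seeded at 50 000 per well in 384-well plates. After 1 hour at 37 °C, the cells were stimulated overnight with a PRR agonist. SEAP in the supernatant was read with QUANTI-Blue at 620 nm absorbance for NF-κB, and Lucia luciferase was read with QUANTI-Luc luminescence for IRF. Each signal was turned into fold change against the mean agonist-only control on the same plate, and two replicate plates were averaged with propagated errors.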
# [2] = test system: RAW-Dual (murine macrophage reporter line); assay: IRF reporter (Lucia luciferase) activity fold change vs agonist alone; higher = enhanced IRF activity
# Procedure, shortened: as §1
# [3] = test system: RAW-Dual (murine macrophage reporter line); assay: viability score (confluency relative to resting cells, overnight) (fraction); higher = more viable, active = viable (0.7 or more)
# Procedure, shortened: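 Two confluency masks, generated with IncuCyte software over all imaged wells, were applied to IncuCyte images of RAW-Dual macrophages. The cells, in 384-well plates, had been exposed overnight to 10 μM final compound. The viability score is confluency as a fraction of resting cells, and a compound met the cutoff only with both masks above 70% of resting cells.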
# [4] = agonist: CpG ODN 1826 0.5 ug/mL
SMILES,"NF-kB reporter [1, 4]",NF-kB reporter ([1]; agonist: LPS 0.1 ug/mL),NF-kB reporter ([1]; agonist: MPLA […]),IRF reporter ([2]; agonist: 3'3'-cGAMP 10 ug/mL),IRF reporter ([2]; agonist: LPS 0.1 ug/mL),IRF reporter ([2]; agonist: MPLA […]),viability score [3]
Nc1ccc(C=Cc2ccccc2)cc1,0.964 ± 0.097,0.776 ± 0.038,0.976 ± 0.034,0.174 ± 0.012,0.857 ± 0.089,0.719 ± 0.056,0.973 (active)
CN1CCN(c2nc3c(=O)[nH]cnc3n2C2OC(CO)C(O)C2O)CC1 (stereo unspecified),0.979 ± 0.11,1.03 ± 0.071,0.904 ± 0.084,1.01 ± 0.089,1.22 ± 0.082,1.08 ± 0.25,1.01 (active)
COc1ccc(C(=O)CSc2nnc(NC(=O)C3CC(=O)N(c4cccc(OC)c4)C3)s2)cc1 (stereo unspecified),1.15 ± 0.066,1.11 ± 0.11,1.23 ± 0.13,0.528 ± 0.026,0.758 ± 0.059,0.708 ± 0.23,1.01 (active)
NC12CC3CC(CC(C3)C1)C2,1.19 ± 0.31,1.09 ± 0.066,1.01 ± 0.087,0.874 ± 0.061,1.13 ± 0.15,1.06 ± 0.2,0.999 (active)
Oc1c(Br)cc(C=NNc2nc3ccccc3s2)c(O)c1Br,0.957 ± 0.082,0.958 ± 0.098,1.08 ± 0.1,0.642 ± 0.069,1.35 ± 0.23,1.63 ± 0.44,1.03 (active)
CS(=O)(=O)N(CC(=O)Nc1ccccc1Cl)c1ccc(Cl)c(C(F)(F)F)c1,0.753 ± 0.067,1.08 ± 0.062,0.874 ± 0.052,1.52 ± 0.11,1.35 ± 0.14,1.25 ± 0.2,0.961 (active)
CN(C)CCOC1=Cc2ccccc2Sc2ccc(Cl)cc21 [Prestw-1368],0.965 ± 0.077,0.97 ± 0.094,1.11 ± 0.039,0.772 ± 0.031,0.895 ± 0.061,0.761 ± 0.099,0.994 (active)
Cc1ccc(S(=O)(=O)Nc2cc(-c3c(O)ccc4ccccc34)c(O)c3ccccc23)cc1,0.941 ± 0.073,0.994 ± 0.076,1.16 ± 0.11,0.337 ± 0.015,0.808 ± 0.047,0.611 ± 0.075,0.956 (active)
CCOC(=O)C1=C(C)NC(C)=C(C(=O)OCC)C1c1ccc(OC)cc1,0.973 ± 0.088,1.05 ± 0.066,1.02 ± 0.068,1.17 ± 0.044,0.867 ± 0.081,0.987 ± 0.27,0.946 (active)
COC(=O)C1=CN(CC2CCCO2)C=C(C(=O)OC)C1c1cccc(Cl)c1 (stereo unspecified),0.59 ± 0.053,0.736 ± 0.065,0.83 ± 0.072,0.82 ± 0.037,1.17 ± 0.069,1.1 ± 0.093,0.994 (active)
O=C1Cc2cc(NC(=O)c3ccc(OC(F)(F)F)cc3)ccc2N1,1.19 ± 0.083,0.929 ± 0.076,0.998 ± 0.068,0.643 ± 0.034,0.959 ± 0.059,0.99 ± 0.13,1 (active)
Cc1ccccc1C(OCCN(C)C)c1ccccc1.O=C(O)CC(O)(CC(=O)O)C(=O)O (stereo unspecified),1.35 ± 0.36,1.34 ± 0.23,2.11 ± 1,0.582 ± 0.024,1.51 ± 0.14,1.25 ± 0.12,0.981 (active)
CCOC(=O)CC(C(=O)OCC)P(=O)(c1ccccc1)c1ccccc1 (stereo unspecified),0.85 ± 0.048,0.943 ± 0.086,1.02 ± 0.14,0.993 ± 0.061,1.17 ± 0.095,1.15 ± 0.23,1.01 (active)
